Data from ChEMBL document CHEMBL3988442, “University of Dundee, Small-Polar-MMV Screening Library” (2021).
Out of some 48,000 compounds screened, about 13,000 (27%) showed an effect of 50% or more. This is one part of the list.

Test system: Wolbachia pipientis
Experiment: Anti-Wolbachia Cell-Based Screen
Type: functional
Design: scale not given: in the data most compounds retested in dose-response had high values
Conditions: 5 µM

| Compound | Percent Effect [%] |
| --- | --- |
| CCS(=O)(=O)NC[C@]12COC[C@H]1CN(CCc1ccccc1)C2.O=C(O)C(F)(F)F | -14.92 |
| CCS(=O)(=O)CCNC(=O)c1ccc(-c2ccc(C)cc2)cc1F | -13.74 |
| N#Cc1cccc(NC2CC(=O)N(Cc3ccccc3Cl)C2)n1 (stereo not drawn) | -1.238 |
| O=C(O)C(F)(F)F.O=C(O)C(F)(F)F.c1cncc(C2COC3(CCN(Cc4ccsc4)CC3)C2)c1 (stereo not drawn) | 104.8 |
| COCCN(Cc1ccccc1)c1cc(C)ncn1 | -9.961 |
| O=C(O)C(F)(F)F.O=C(O)C(F)(F)F.c1cc(C2CC2)n2cnc(C3CN(Cc4ccncc4)CCO3)c2c1 (stereo not drawn) | 5.365 |
| CN(CCCc1cnn(C)c1)Cc1cc2n(n1)CCCNC2 | 97.92 |
| Cn1nccc1CN1CCCC(COc2ccccc2F)C1 (stereo not drawn) | 162.8 |
| CC(C)S(=O)(=O)NCC1CCCN(C(=O)c2cccnc2)C1 (stereo not drawn) | -9.569 |
| CNC(=O)[C@@]12CCO[C@@H]1CCN(S(=O)(=O)c1cc(C)cc(C)c1)C2 | 11.27 |
| CN1CCCc2cc(NC(=O)N3CCOC(C(N)=O)C3)ccc21 (stereo not drawn) | -7.642 |
| CN1[C@H]2CC[C@@H]1CN(C(=O)c1ccc(-c3ccccc3)[nH]1)CC2 | 114.3 |
| O=C1CO[C@H]2CN(S(=O)(=O)c3ccccc3)C[C@H]2N1c1ccccc1 | -3.468 |
| CCCc1c(C(=O)NC2CCCC2)nnn1-c1ccc(OC)cc1 | 0.3347 |
| O=C(O)C(F)(F)F.O=C(O)C(F)(F)F.c1cncc(N2CCCn3nnc(CN4CCCCC4)c3C2)c1 | 109.4 |
| CN1CCc2nc(C3CCCN(C(=O)CC4CCCCC4)C3)ncc2C1 (stereo not drawn) | 117.4 |
| CS(=O)(=O)N1CC[C@]2(O)CCN(c3ccnc(N)n3)C[C@@H]2C1 | -18.71 |
| CC(=O)N1C[C@H]2C3(CCN(S(C)(=O)=O)CC3)CC[C@@]2(C(=O)N(C)C)C1 | -15.61 |
| CCCc1nc(C)c(C(=O)NCCn2ccnc2)s1 | -2.524 |
| CN(C)C(=O)c1n[nH]c2c1CCN(Cc1nccs1)C2 | 9.734 |
| CCCS(=O)(=O)N1Cc2c(ncn2Cc2ccccc2)C[C@H]1C(=O)OC | -4.606 |
| Cc1cccc(CNCC2COC3(CCCCC3)O2)c1C (stereo not drawn) | 5.002 |
| O=C1CCN(C(=O)NCCCc2ccc(Cl)cc2Cl)CCN1 | 108.4 |
| CCc1noc(C)c1C(=O)N1CCC(c2[nH]ncc2S(C)(=O)=O)C1 (stereo not drawn) | 111.9 |
| CCC(NC(=O)c1nn(C)cc1C(=O)O)c1ccc(C)cc1 (stereo not drawn) | 104.3 |

| Compound | Percent Effect [%] |
| --- | --- |
| CCn1nc(C)c2nc(C(C)C)nc(N3CCCCC3)c21 | -10.35 |
| CCCN(CC1COc2ccccc2O1)C(=O)C1=NN(C)C(=O)CC1 (stereo not drawn) | -3.876 |
| Cc1cnc(C(=O)N2CCCN(Cc3csc(C)n3)CC2)cn1 | 7.438 |
| CCCC1SCCN1C(=O)c1ccc(-n2ncc(C#N)c2N)cc1 (stereo not drawn) | -7.11 |
| Cc1c(Cn2cc(Cl)c(N)n2)cnn1C | -4.897 |
| N#Cc1ccccc1CN(CC(N)=O)C1CCCC1 | -5.252 |
| CCN(CCn1cccn1)Cc1nc(-c2cccc(C)c2)oc1C | -6.378 |
| CCC(=O)N1C[C@@H](C(=O)NC)[C@H](c2ccnc(N3CCCC3)n2)C1.Cl | 103.8 |
| O=C(O)c1cc2c(nc1O)CC(c1cccc(Cl)c1)CC2=O (stereo not drawn) | 8.981 |
| NC(=O)C(NCc1ccc(Cl)s1)c1ccccc1 (stereo not drawn) | -5.898 |
| CCCS(=O)(=O)NCCc1ncc(CC)s1 | 98.37 |
| CC(O)CN(CC(=O)NC(=O)NC1CC1)c1ccccc1 (stereo not drawn) | 10.44 |
| Cc1ccc(C2CSCCN2C(=O)C2=CCCC2)o1 (stereo not drawn) | -12.79 |
| COc1cc(NCCNC(=O)c2ccc3[nH]ccc3c2)cc(OC)c1 | -37.35 |
| c1ccc(C(c2ccccc2)N2CCN(CCn3cncn3)CC2)cc1 | 0.8212 |
| OCc1ccc(CN2CCC(n3cc(C4CCCCC4)nn3)CC2)o1 | 0.3058 |
| Cc1cnn(C2CN(CC(=O)NCc3ccccn3)C2)c1 | 0.4192 |
| COC[C@@H]1CN(C)C(=O)[C@@H]2CCN(Cc3ccco3)CC[C@H]12 | -1.368 |
| CC(C)c1nnc2n1CCN(Cc1csc(CC(=O)N(C)C)n1)C2 | -25.19 |
| COCc1noc(C2(c3ccc(OC)cc3)CCOCC2)n1 | -14.42 |
| O=C1CCC2(CCOC2)CN1Cc1ccc2nsnc2c1 (stereo not drawn) | -12.42 |
| Cc1nc(NCCSc2nnc(C)s2)c2cccnc2n1 | -15.89 |
| O=C1CC(c2ccc(C(=O)O)cc2)c2ncn(-c3ccc(Cl)cc3)c2N1 (stereo not drawn) | -3.148 |
| CCCC(Cn1cnc(-c2ccccc2)c1-c1cncn1CC)N(C)C (stereo not drawn) | 8.465 |
| Cc1ccc(N2C[C@@H]3CN(C(=O)c4ccccc4)CCO[C@@H]3C2)nn1.O=C(O)C(F)(F)F | -9.523 |

| Compound | Percent Effect [%] |
| --- | --- |
| N#Cc1cc(F)c(NCCc2ccc(F)cc2)c(F)c1 | -6.207 |
| Cn1cc(N2CC3(CCN(S(=O)(=O)C4CC4)C3)CC2=O)cn1 (stereo not drawn) | -15.9 |
| COc1ccccc1C(C(=O)O)N1CCCN(C2CCCC2)CC1 (stereo not drawn) | -24.96 |
| Cc1cc(C)c(CNC(=O)NCCCNc2ccccn2)c(=O)[nH]1 | 5.95 |
| CC(=O)NC1CCCc2c1[nH]c1ccc(F)cc21 (stereo not drawn) | 97.09 |
| O=C(c1ccc2c(c1)OCCCO2)N1CCCCC1C1OCCO1 (stereo not drawn) | -8.172 |
| COCc1ccccc1C(=O)N1CCN(C2=NCC(C)(C)S2)CC1 | -20.33 |
| Cc1nc(C)c(C(=O)Nc2cnn(CC(=O)NC3CCCC3)c2)s1 | 111.4 |
| O=C(NCC1CCCCC1)c1nnn(-c2ccc(Br)cc2)n1 | -0.9526 |
| COCCCC1CCCN(C(=O)CCc2cc(O)no2)C1 (stereo not drawn) | -11.88 |
| CS(=O)(=O)c1ccc(O[C@H]2COCCN(C(=O)c3ccno3)C2)cc1 | -17.98 |
| CC(NC1(CNS(=O)(=O)N(C)C)CCCC1)c1ccccc1 (stereo not drawn) | -3.44 |
| CN1C(=O)CO[C@H](c2ccc(NC(=O)NC(C)(C)C)cc2)[C@H]1CO | -13.32 |
| c1cnc(N2CCN(Cn3nccc3-c3cccnc3)CC2)nc1 | 3.122 |
| Cc1n[nH]c(C)c1C1CCCN1C(=O)NCCSC(C)(C)C (stereo not drawn) | -9.308 |
| Cc1nc(N(C)CCCc2nccn2C)c2c(C)nn(C)c2n1 | -2.28 |
| CCc1nc(CN2CCCC(NCc3ccc(C(N)=O)cc3)C2)no1 (stereo not drawn) | -8.136 |
| CCn1cnnc1CNC(=O)CCC(=O)c1ccc2c(c1)OCCO2 | 5.212 |
| O=C(O)C1(Cc2cccc(-c3ccc(F)cc3)c2)CCOCC1 | 105.2 |
| CCN1CCN(CCC(=O)NC2CC(c3cccc(Cl)c3)C2)CC1 (stereo not drawn) | -7.949 |
| O=C(O)C(F)(F)F.O=C(c1cscn1)N1CC[C@@H]2[C@@H]1CCN2CC1CCOC1 (stereo partly drawn) | 116.3 |
| CCn1ccnc1CN1CCCN(C(=O)c2ccc(C#N)cc2)CC1 | -7.951 |
| CCN(C(=O)NCc1ccccc1OC(F)F)C(C)c1cccnc1 (stereo not drawn) | -11.48 |
| CCOCCCC(=O)N1CCCC1c1nc(-c2ccccc2F)c[nH]1 (stereo not drawn) | -5.002 |
| Cc1ccc(CN2C[C@H](OCCN(C)C)[C@H]3COC[C@H]32)o1.O=C(O)C(F)(F)F.O=C(O)C(F)(F)F | 118.1 |

| Compound | Percent Effect [%] |
| --- | --- |
| CC(=O)N1CCC(Cc2cccc(-c3c(C)noc3C)n2)C1 (stereo not drawn) | 135.5 |
| COc1ccc2nnc(CCCC(=O)NCc3cccn3C)n2n1 | 11.78 |
| COC(=O)C1CCN(C(=O)c2ccc(NS(C)(=O)=O)c(C)c2)CC1 | -4.777 |
| CC(C)N(CCNc1nc(C2CCCC2)nc2c1cnn2C)C(C)C | -18.52 |
| CNS(=O)(=O)CC(=O)NC(C)Cc1ccc(-c2ccccc2)cc1 (stereo not drawn) | -4.402 |
| Cc1nn(C(C)(C)C)c(=O)n1CC(=O)NC(C)(C)C | -3.979 |
| CCn1ncc(S(=O)(=O)N[C@@H]2CC[C@@H](n3ccnc3C)[C@@H]2O)c1C | 115.7 |
| Cc1ccoc1C(=O)N1CC[C@H]2C[C@H](c3nnc(C4CC4)o3)O[C@@H]2C1 | 102.2 |
| COCCOc1ccccc1NC(C)C(=O)NC(=O)NC(C)(C)C (stereo not drawn) | 2.141 |
| Cc1cc(NC(=O)c2ccc(N3CCOCC3)c(C)c2)[nH]n1 | 7.693 |
| COc1cccc2c1OCC(CNC(=O)Cc1c(C)nc(N)nc1C)C2 (stereo not drawn) | -7.382 |
| FC(F)(F)c1n[nH]c2c1CN(Cc1cn3ccccc3n1)CC2 | 10.05 |
| Cc1cnn(C2CCCN(C(=O)c3ccc(Cn4ccnc4)cc3)C2)c1 (stereo not drawn) | 106.9 |
| CN(Cc1noc(C(C)(C)C)n1)C1CCCN(c2cccnn2)C1 (stereo not drawn) | 102.2 |
| Cc1oc(C(=O)O)cc1S(=O)(=O)Nc1ccc(Cl)c(Cl)c1 | -3.012 |
| Cc1c(CN2CCCC(C(=O)CCc3ccccc3)C2)cc(C#N)n1C (stereo not drawn) | 16.56 |
| O=C(C1CCS(=O)(=O)CC1)N1C[C@H]2CC[C@@H]1CN(Cc1ccccc1)C2 | -12.98 |
| COc1cc(O)cc2c1C(=O)CC(c1ccc(O)cc1)O2 (stereo not drawn) | -2.59 |
| COCc1noc(-c2ccc(N3CCCCC3COC)nc2)n1 (stereo not drawn) | 2.136 |
| Cc1nn(C)c(C)c1C1CCCN1CCOc1cccc(C#N)c1 (stereo not drawn) | -3.583 |
| Cn1nc(CN2CCCC2)c2c1CN(c1cnccn1)CC2.O=C(O)C(F)(F)F.O=C(O)C(F)(F)F | 110 |
| O=C(NC1CCCC1)NC1CCc2[nH]c(=O)ccc2C1 (stereo not drawn) | 2.289 |
| COCCN(C)C[C@@H]1CN(C(=O)c2cccc(C(F)(F)F)c2)C[C@@H]1CO | -9.662 |
